Test results: PubChem BioAssay (NCATS)
Inconclusive results are not listed. Activity calls are given as the source filed them. Unless noted, calls follow the shape of the dose curve; as a rule, active = well fitted curve in the direction sought with a large enough effect; inconclusive = small, poorly fitted or top-dose-only effect, or another doubt; inactive = no such curve, though single readings can be large; an effect the other way counts as inactive or inconclusive.

How the values were obtained:
[1] = HPAF-II 18hr Apoptosis Induction qHTS against the NCATS CANVASS Library (AID 1347360)
Outline: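 Caspase-3/7 activation was measured with luminescent Caspase-Glo 3/7 reagent (15 min, RT) in HPAF-II cancer cells (500 cells/well). Before detection, cells had been treated for 18 h at 37 C with compounds (11 points).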

[2] = HEK293 12hr Apoptosis Induction qHTS against the NCATS CANVASS Library (AID 1347361)
Outline: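 HEK293 cells (500/well, DMEM + 10% FBS) were exposed to natural products across an 11-point series for 12 hours at 37 degrees C. Caspase-3/7 activity was then measured with DEVD luciferase luminescence after 15 min at room temperature.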

[3] = test system: NAD(P)H diaphorase (Clostridium kluyveri); assay: Diaphorse counterscreen qHTS: Assay Interference Panel against the NCATS CANVASS Library (AID 1347362)
Outline: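 Counterscreen for coupling-enzyme interference: resorufin fluorescence from resazurin/NADH turnover, read after 5 min at room temperature. Compounds were tested over an 11-point series after 15 min dark preincubation with diaphorase in PBS-Tween.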

[4] = biological target: Luciferin 4-monooxygenase (Photinus pyralis) (UniProt P08659); assay: Firefly luciferase counterscreen qHTS: Assay Interference Panel against the NCATS CANVASS Library (AID 1347363)
Outline: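 Luminescence inhibition readout: compounds (11-point qHTS) sat 15 min at room temperature with substrate mix (0.013 mM luciferin and ATP), then firefly luciferase was added and signal read 5 min later.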

[5] = KB-8-5-11 Cancer Cell Toxicity qHTS against the NCATS CANVASS Library (AID 1347364)
Outline: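 Plate 500 KB-8-5-11 cells per well in DMEM + 10% FBS, add compounds by pin transfer, incubate 72 hr at 37C. Add CellTiter-Glo, wait 10 minutes at room temperature, read luminescence.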

[6] = KB-3-1 Cancer Cell Toxicity qHTS against the NCATS CANVASS Library (AID 1347366)
Outline: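 CellTiter-Glo luminescence measured viability after 72 h at 37C. KB-3-1 cells were seeded at 500 per well in DMEM/10% FBS.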

[7] = qHTS for ATAD5 Agonist screened against the NCATS CANVASS Library (AID 1347367)
Outline: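 Genotoxicity via ATAD5-luciferase luminescence after 16 h compound exposure (11-point series) at 37C in HEK293T-ATAD5 cells. CellTiter-Fluor viability read precedes the luminescence read; MMS serves as positive control.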

[8] = MCF7 Cancer Cell Toxicity qHTS against the NCATS CANVASS Library (AID 1347369)
Outline: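 Cytotoxicity was measured as CellTiterGlo luminescence (ATP) after 72 h at 37 °C. The cells were MCF7 at 500 per well, with an 11-point compound concentration series.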

[9] = qHTS for ATAD5 Antagonist screened against the NCATS CANVASS Library (AID 1347370)
Outline: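 HEK293T cells with stably integrated ATAD5-luciferase reporter, 2000/well, 5 h attachment; compounds plus 10 µM 5-fluorouridine, 16 h at 37 °C. Luciferase luminescence read, with CellTiter-Fluor viability read first.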

[10] = J3T Cancer Cell Toxicity qHTS against the NCATS CANVASS Library (AID 1347371)
Outline: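 Cells plated at 500 per well, compounds pin-transferred, plates incubated 72 hr at 37C, then CellTiterGlo added and luminescence read to measure ATP content.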

[11] = biological target: Nuclear receptor subfamily 1 group I member 3 (Homo sapiens) (UniProt Q14994); assay: qHTS for Constitutive Androstane Receptor (CAR) Antagonist screened against the NCATS CANVASS Library (AID 1347372)
Outline: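 HepG2-CYP2B6-hCAR double-stable cells plated, 4hr attach; cpd pin-transferred; CITCO 50 nM final; 24hr 37C/5% CO2; CellTiter-Fluor 1hr (fluorescence), then ONE-Glo luminescence.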

[12] = biological target: Nuclear receptor subfamily 1 group I member 3 (Homo sapiens) (UniProt Q14994); assay: qHTS for Constitutive Androstane Receptor (CAR) Agonist screened against the NCATS CANVASS Library (AID 1347373)
Outline: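 HepG2-hCAR-CYP2B6 cells, 2500/well, attached 4hr; cpd + PK11195 1.5uM final; 24hr 37C 5% CO2. CellTiter-Fluor viability read, then ONE-Glo luminescence for CAR activation.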

[13] = 10-beta competent E. coli microbial cell viability qHTS against the NCATS CANVASS Library (AID 1347376)
Outline: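 E. coli 10-beta, 0.2 OD; cpds 11-pt; o/n 37C, 5% CO2; BacTiter-Glo 20 min RT; luminescence (ATP) = viable cells. Daunomycin ctrl.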

[14] = DH5-alpha competent E. coli microbial cell viability qHTS against the NCATS CANVASS Library (AID 1347377); conditions: outcome: at 46.1 µM (top of the series)
Outline: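 qHTS, 11-pt; E. coli DH5-alpha, 0.2 OD; o/n 37C/5% CO2; BacTiter-Glo, 20 min RT; luminescence.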

[15] = qHTS for Inflammasome Signaling Inhibitors: IL-1-beta AlphaLISA screen against the NCATS CANVASS Library (AID 1347379)
Outline: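 THP-1 cells pretreated 1 hr with compound (up to 57.5 uM final), then stimulated with LPS (250 ng/mL final) and ATP (1.25 mM final). Secreted IL-1B measured by AlphaLISA after 16 hr; glyburide as positive control.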

[16] = qHTS for Antimalaria activity screened against the NCATS CANVASS Library (AID 1347380)
Outline: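 Dd2 strain, infected erythrocytes 2.5% Hct final / 0.3% parasitemia. 11-pt qHTS titration, 72 h, 37C, 5% O2, 5% CO2. Lysis buffer + SYBR Green, 18 h, fluorescence 485/535 nm.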

[17] = Inflammasome Signaling qHTS Counterscreen: IL-1-beta AlphaLISA counterscreen against the NCATS CANVASS Library (AID 1347381)
Outline: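 Cell-free interference check: compounds added to medium spiked with 4 pg purified IL-1β. Anti-IL-1β acceptor beads (6 ug/mL) with 0.6 nM biotinylated antibody added for 1 h at RT, then streptavidin donor beads (24 ug/mL) for 30 min in the dark. AlphaLISA read at 680/615 nm.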

[18] = qHTS for Activators of p53 Stress Response Pathway screened against the NCATS CANVASS Library (AID 1347388)
Outline: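 Beta-lactamase reporter driven by p53 response elements in HCT-116 cells, read as the 460 nm/530 nm emission ratio after CCF4 loading, following 16 h of exposure to an 11-point series. Cell viability was measured in the same wells by CellTiter-Glo luminescence.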

[19] = qHTS assay for small molecule disruptors of mitochondrial membrane potential screened against the NCATS CANVASS Library (AID 1347389)
Outline: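 HepG2, 2,000 cells/well, attached overnight; compound 1 hr, 37C, 5% CO2; Mito-MPS dye 30 min, 37C; fluorescence 535 nm (monomer) and 590 nm (aggregate); decreased 590/535 ratio = depolarization.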

[20] = qHTS for activators of dead-cell proteases activity screened against the NCATS CANVASS Library (AID 1347392)
Outline: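 Compounds are pin-transferred onto attached HepG2 cells, giving 11 final concentrations. After 5 h at 37C, AAF-aminoluciferin reagent is added and luminescence is recorded at room temperature.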

[21] = qHTS for inhibitors of Wild type Zika virus screened against the NCATS CANVASS Library (AID 1347396)
Outline: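 Vero 766 cells, 1000/well, o/n attach; cpds pin-transferred (11-pt qHTS); WT Zika added; 72 h, 37C, 5% CO2; CellTiter Glo lumi. Uninfected + vehicle = 100% inhibition.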

[22] = Viability qHTS for inhibitors of the SERCaMP assay screened against the NCATS CANVASS Library (AID 1347400)
Outline: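 SH-SY5Y SERCaMP MJH297 cells, 1000/well; 4 h settle, 37C/5% CO2; pin-transferred cpds; 48 h; CellTiter-Glo lum. Pos ctrl bortezomib 0.0001 - 4.6 uM.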

[23] = Redox Reaction Profiling qHTS: Assay Interference Panel against the NCATS CANVASS Library (AID 1347401)
Outline: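 Cell-free redox surrogate: 5 uM resazurin + 200 uM DTT, 50 mM HEPES pH 7.3/50 mM NaCl; cpds pinned, 11-pt qHTS; Ex525/Em598 read t0 and t=15 min, dark.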

[24] = NCATS anti-infectives library activity on HEK293 viability as a counter-qHTS vs the C. elegans viability qHTS (AID 1745854)
Outline: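 Compounds were acoustically plated (several concentrations, 1:5, final up to 41.7 uM), then 1500 HEK293 cells added per well and incubated 24 hr at 37C, 5% CO2. CellTiter-Glo was added and luminescence read after 10 min.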

[25] = NCATS anti-infectives library activity on the primary C. elegans qHTS viability assay (AID 1745855; calls by dose curve)
Outline: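 Viability read-out is GFP fluorescence of PE254-GFP-FLuc C. elegans, measured by laser cytometry (488 nm) at day 0, 3 and 7. Ten L1 worms per well were incubated 7 days at 21 °C with compounds and bacterial capsules in S medium.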

Measured: Potency

Sequence of Nuclear receptor subfamily 1 group I member 3 (Homo sapiens) (Q14994 whole entry, looked up): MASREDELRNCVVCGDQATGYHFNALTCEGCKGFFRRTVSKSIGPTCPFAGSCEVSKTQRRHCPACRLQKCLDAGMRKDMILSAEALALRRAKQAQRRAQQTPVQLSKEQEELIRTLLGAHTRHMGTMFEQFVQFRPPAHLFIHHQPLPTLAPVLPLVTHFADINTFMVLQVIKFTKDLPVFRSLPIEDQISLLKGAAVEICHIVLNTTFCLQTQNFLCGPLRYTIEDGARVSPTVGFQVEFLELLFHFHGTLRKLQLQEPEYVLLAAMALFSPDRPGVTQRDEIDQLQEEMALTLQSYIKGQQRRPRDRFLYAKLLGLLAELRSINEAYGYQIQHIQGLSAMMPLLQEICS
Sequence of Luciferin 4-monooxygenase (Photinus pyralis) (P08659 whole entry, looked up): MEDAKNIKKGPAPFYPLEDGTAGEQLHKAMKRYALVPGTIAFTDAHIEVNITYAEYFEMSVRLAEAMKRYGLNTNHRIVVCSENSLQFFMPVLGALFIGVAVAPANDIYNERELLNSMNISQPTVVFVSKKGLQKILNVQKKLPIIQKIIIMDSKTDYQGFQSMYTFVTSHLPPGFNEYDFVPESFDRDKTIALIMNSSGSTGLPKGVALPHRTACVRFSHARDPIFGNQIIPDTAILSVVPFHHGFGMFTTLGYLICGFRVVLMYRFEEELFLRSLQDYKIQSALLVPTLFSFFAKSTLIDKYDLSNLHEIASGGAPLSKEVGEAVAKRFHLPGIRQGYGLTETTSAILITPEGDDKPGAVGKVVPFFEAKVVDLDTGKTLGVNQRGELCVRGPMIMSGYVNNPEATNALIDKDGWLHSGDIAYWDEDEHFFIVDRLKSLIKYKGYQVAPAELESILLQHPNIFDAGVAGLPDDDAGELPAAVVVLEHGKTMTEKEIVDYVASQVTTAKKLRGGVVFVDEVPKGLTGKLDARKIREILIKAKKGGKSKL

CN(C)Cc1c[nH]c2ccccc12
inactive: all assays above
